High-throughput results deposited in PubChem by SRMLSC.
This is a sample that favours compounds with a hit; in the whole collection about 6.5% have one here.
Spn MK inh: blocks S. pneumoniae mevalonate kinase; purified MK, PK/LDH-coupled NADH absorbance 340 nm; inhibition, % at 10 µM; hit rate 0.48% among 65,000;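 active = ranked among the strongest by inhibition in the single 10 µM screen, a fixed top-ranked set picked for dose follow-up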
Abs 340nm: absorbance at 340 nm; compound absorbance at 340 nm, fold over control; fold change at 10 µM; 65,000 tested, under 10 active; AID 708;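 active = at 10 µM dose, initial 340 nm absorbance at least 2 fold that of control wells; inactive = change under 2 fold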;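 also: initial absorbance extrapolated from kinetic A340 decline of NADH oxidation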
NADH coupling: blocks coupling enzymes of NAD/NADH assays; coupled PK/LDH NADH assays, four targets; IC50, µM (doses to about 10 µM), without a hit: at the highest dose inhibition; hit rate 0.02% among 65,000; AID 774;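 active = single-dose screening hits from any of four coupled enzyme assays that gave an IC50 when retested across doses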;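 also: the DPM-DC format reads NADH fluorescence rather than 340 nm absorbance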
PMK inhibit: blocks S. pneumoniae phosphomevalonate kinase. purified PMK, PK/LDH-coupled NADH absorbance 340 nm. inhibition, % at 10 µM. hit rate 0.49% among 65,000. AID 539;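 active = top-ranked compounds by inhibition in the single 10 µM screen, taking a fixed number of the strongest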;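 also: 0% = full reaction with DMSO carrier and 100% = background rate without enzyme reaction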
Spn DPM-DC inh: blocks S. pneumoniae diphosphomevalonate decarboxylase. purified DPM-DC, PK/LDH coupled NADH fluorescence. calls only at 10 µM. hit rate 0.49% among 65,000. AID 556;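 active = the 320 compounds with the highest percent inhibition in the single-dose primary screen, excluding strongly autofluorescent ones, cut at about 32% in these data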;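 also: kinetic rate of NADH fluorescence loss reporting ADP formed by the decarboxylase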
Fluor 339 460: intrinsic fluorescence of library compounds, ex339/em460 – biochemical, MLSMR library, data from DPM-DC assay, artefact control, profiling panel; compound autofluorescence, ex339/em460 nm, NADH buffer; stronger effect = higher value; 1 = no-compound wells, NADH background; fluorescence fold increase at 10 µM; hit rate 5.5% among 65,000;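 active = at 10 µM, mean starting fluorescence two-fold or more over control wells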;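 also: signal is the first read of a kinetic run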
* hit, by the source's call; i = inactive; nt = not tested or not shown; + = active, no number.

SMILES	Spn MK inh	Abs 340nm	NADH coupling	PMK inhibit	Spn DPM-DC inh	Fluor 339 460
c1coc(-c2nc3nc4ccccc4nc3n2-c2ccc3c(c2)OCCO3)c1	1	1.1	1%	2	i	1.1
COCC(=O)N(C)c1nnc(-c2cnc(C)cn2)s1	0	1	15%	32*	i	1.6
O=C(Cn1ncc2c(=O)oc3ccccc3c21)Nc1nc2ccccc2s1	6	0.98	3%	9	i	1
CN1CCN(C(c2ccc(F)cc2)c2nnnn2Cc2cccs2)CC1 (stereo not given)	15	0.99	9%	12	i	1.1
COc1ccc2oc(=O)c(NC(=O)C3CCCCC3)cc2c1	1	1.1	8%	14	nt	4.2*
O=C(NC1CCCC1)c1ccc2nc[nH]c2c1	11	1	4%	11	i	1.1
Cc1cccc2cc(CN(CCN3CCCC3)C(=O)NC3CCCCC3)c(=O)[nH]c12	3	1	4%	30*	i	1.2
CC1(C)CC(=O)c2cc(OCC(=O)NCCCN3CCN(c4ccc(F)cc4)CC3)ccc2O1	0	1	5%	9	i	3.6*
CCOC(=O)N1CCN(C(=O)c2ccc3c(c2)N(CC)CCS3)CC1	11	1	11%	10	nt	2*
CCc1c(C)c(C#N)c2nc3ccccc3n2c1Nc1c(C)n(C)n(-c2ccccc2)c1=O	10	1	15%	0	+	0.69
c1ccc(CCNc2nc3ccccc3n3nnnc23)cc1	0	1.1	7%	13	i	2.6*
O=c1oc(-c2cccs2)nc2c1cnn2-c1ccccc1	4	1.1	4%	4	nt	2.2*
COc1ccc(-c2cc(C(F)(F)F)n3ncc(C(=O)NCc4ccco4)c3n2)cc1	6	1.1	3%	0	nt	2.2*
O=C(CSc1nc2ccccc2c(=O)n1Cc1ccco1)NCc1ccccc1	7	1	3%	0	i	1
O=C(NCc1ccco1)c1cc2nc(-c3cccs3)cc(C(F)(F)F)n2n1	18	1.1	15%	11	nt	2.1*
CCC(=O)c1cc2c(C)cc(=O)oc2c(C)c1O	7	1	5%	1	i	1.7
CC(C)(C)n1nnnc1CN(Cc1ccco1)Cc1cc2cc3c(cc2[nH]c1=O)OCO3	7	1	3%	12	nt	2.5*
Cc1cccc(OCC(O)Cn2c(-n3nc(C)cc3C)nc3c2c(=O)[nH]c(=O)n3C)c1 (stereo not given)	13	0.98	19%	11	+	2.9*
CC(C)NC(=O)c1cc2c(-c3ccc(Cl)cc3)nn(C)c2s1	5	1.1	9%	9	i	1.6
CCOC(=O)N1CCN(c2c(-c3ccc(C)cc3)c(=O)c2=O)CC1	6	1.1	8%	17	i	1.1
CCc1cc2c(CN3CCN(C)CC3)cc(=O)oc2cc1O	9	1.1	8%	6	nt	3.8*
COc1cc2cc(CN(CCN3CCCC3)C(=O)Nc3ccc(F)cc3)c(=O)[nH]c2cc1OC	nt	1.1	9%	0	i	3.1*
O=c1[nH]c(NCCO)nc2c1C1(CCCCC1)Cc1ccccc1-2	11	1	11%	10	nt	3.9*
COc1cc(OC)c(OC)cc1CN1CCN(c2ccccc2OC)CC1	43*	1.1	14%	0	i	1.1
COc1ccc2c(c1)c(=O)oc1cc(OCC(=O)N3CCCC(C)C3)ccc12 (stereo not given)	3	1	5%	7	nt	3.9*
SMILES	Spn MK inh	Abs 340nm	NADH coupling	PMK inhibit	Spn DPM-DC inh	Fluor 339 460
Cc1occc1-c1nnc(SCC(=O)N2CCN(c3ccccc3F)CC2)n1C	4	1	5%	12	i	0.99
COc1nc(-c2ccc(C)cc2)ccc1-c1noc(-c2ccco2)n1	0	1.1	9%	10	i	2.4*
CCS(=O)(=O)N1CCC(C(=O)NCCc2ccc(C)cc2)CC1	0	0.99	3%	24	i	1.1
O=C(NCCCNC(=O)c1ccccn1)c1ccccn1	0	0.99	4%	25*	i	1.1
CN1CCN(CCCNC(=O)C2CCN(c3nnc(-n4cccc4)s3)CC2)CC1	10	0.98	6%	9	i	0.99
O=c1c2c(nc3n1CCCCC3)-c1ccccc1CC21CCCC1	12	1	7%	8	i	1
CCOC(=O)c1[nH]nc2c1C(=O)N(Cc1ccccc1)C2=O	5	1	7%	13	i	1.1
Cc1cccc(-n2nc3c(c2NC(=O)CCC2CCCCC2)CS(=O)C3)c1C (stereo not given)	2	0.99	2%	0	i	1.1
CCC(C)(C)n1nnnc1C(C(C)C)N1CCSCC1 (stereo not given)	5	1	4%	6	i	1
CCN1CCN(c2ncnc3c2sc2nc(N4CCOCC4)c4c(c23)CCC4)CC1	14	1.1	14%	0	i	1.6
